Results on nine compounds are retold here after PubChem BioAssay.

Active and inactive are the calls of the source.

The nature of this test: changes in parasitized red cell lysis, either direction – P. falciparum Indochina, OD700, 3 h, PSAC antagonist project, primary screen (AID 1156). Particulars: P. falciparum-infected erythrocytes, osmotic lysis, higher = more signal, called active from +8 up or from −8 down.
Take `Cc1ccccc1C(O)C1C=CC2C(=O)N(c3ccccc3)C(=O)C2N1Nc1ccccc1F` (centres undefined): the z-score is 0.39 (inactive).
To `COC(=O)[C@@]1(CCS(=O)(=O)c2ccccc2)N=C(c2ccc(OCCCO)cc2)O[C@H]1c1ccccc1N=[N+]=[N-]` belongs 1.09 (inactive); to `C=C(CCCC)C(=O)CC[C@H](OC(=O)c1cccnc1)c1ccc(CO)o1`, 0.217 (inactive).
In the case of `COCCOC(=O)N1C(=O)[C@@]2(c3cc(C#CC4(O)CCCCCC4)ccc31)[C@H](c1ccc(OCCO)cc1)N1[C@H](c3ccccc3)[C@H](c3ccccc3)OC(=O)[C@H]1[C@@H]2C(N)=O`, the z-score is 0.295 (inactive).
Take `CN(C)C(=O)[C@]1(Cc2ccccc2)N=C(c2ccc(OCCCO)cc2)O[C@@H]1c1ccccc1`: the z-score is -0.0356 (inactive).
To `COc1ccc(C#Cc2ccc3c(c2)[C@]2(C(=O)N3)[C@H](C(=O)Nc3nc4ccccc4s3)[C@H]3C(=O)O[C@H](c4ccccc4)[C@H](c4ccccc4)N3[C@@H]2c2ccc(OCCO)cc2)cc1` belongs -0.521 (inactive).
Consider `CCOC(=O)C[C@H]1[C@H](OC(=O)c2ccc(C(=O)c3ccccc3)cc2)[C@@H](NC(=O)c2ccc3ccccc3c2)c2cc(OCCCO)ccc2N1C(=O)c1ccc2ccccc2n1`, for which the z-score was -0.0906 (inactive).
For `CN(C)CCCCNC(=O)[C@H]1C[C@H]2C(=O)N[C@@H](Cc3ccccc3)C(=O)N2[C@H]1c1cccc(OCCO)c1`, the z-score is -0.282 (inactive).
With `C=C(CC1([C@@H](NP(=O)(c2ccccc2)c2ccccc2)[C@H]2C[C@@H]2CCN(C(=O)OCC)S(=O)(=O)c2ccc(C)cc2)CC1)c1ccccc1`, the z-score is 2.36 (inactive).
